# Experimental data reported in the supplement of paper PMC8728848.
# The sample as a whole holds a higher share of the strongest signals than the screen did.
# B1: XL-35 (Xenopus laevis) (protein)
# chain: MLVHILLLLVTGGLSQSCDPVVIVASKNMVKQLDCDKFRNCKEIKDSNEEAQDGIYTLTSPDGISYQTFCDMTTNGGGWTLVASVHENNMAGKCTIGDRWSSQQGNRADYPEGDGNWANYNTFGSAGGATSDDYKNPGYYDIEAYNLGVWHVPNKTPLSVWRNSSLQRYRTTDGILFKHGGNLFSLYRIYPVKYGIGSCSKDSGPTVPVVYDLGSANLTASFYSPGFRSQFTPGYIQFRPINTEKAALALCPGMKMESCNVEHVCIGGGGYFPEADPRQCGDFAAYDFNGYGTKKFNSAGIEITEAAVLLFYL
# Tests used:
# Experiment in all cases: glycan array binding signal (z-score within array); higher = stronger binding
# Conditions in all cases: glycan notation: IUPAC condensed, linker removed
# [1] = target: Fuc(a1-2)Gal(b1-3)GalNAc(b1-4)[Neu5Ac(a2-3)]Gal(b1-4)Glc
# In short: (§1)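 The binding signal is a Z-score computed within each array and averaged over linkers. Arrays of the same protein sequence at different concentrations or buffers were also averaged together. Data originate from 3228 arrays in the Consortium for Functional Glycomics database, kept only where the protein sequence was available.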
# [2] = target: Fuc(a1-2)Gal(b1-3)GlcNAc6S
# In short: as §1
# [3] = target: Fuc(a1-2)Gal(b1-3)[Fuc(a1-4)]GlcNAc(b1-2)Man(a1-3)[Fuc(a1-2)Gal(b1-3)[Fuc(a1-4)]GlcNAc(b1-2)Man(a1-3)]Man(b1-4)GlcNAc(b1-4)GlcNAc
# In short: as §1
# Fuc(a1-2)Gal(b1-4)Glc6S = target: Fuc(a1-2)Gal(b1-4)Glc6S
# In short: as §1
# [4] = target: Fuc(a1-2)Gal(b1-4)GlcNAc(b1-2)[Fuc(a1-2)Gal(b1-4)GlcNAc(b1-4)]Man(a1-3)[Fuc(a1-2)Gal(b1-4)GlcNAc(b1-2)Man(a1-6)]Man(b1-4)GlcNAc(b1-4)GlcNAc
# In short: as §1
# Fuc(a1-2)GlcNAc = target: Fuc(a1-2)GlcNAc
# In short: as §1
# [5] = target: Fuc(a1-2)[Gal(a1-3)]Gal(b1-3)GalNAc(b1-3)Gal(a1-4)Gal(b1-4)Glc
# In short: as §1
# [6] = target: Fuc(a1-2)[Gal(a1-3)]Gal(b1-3)GlcNAc(b1-3)GalNAc
# In short: as §1
# [7] = target: Fuc(a1-2)[Gal(a1-3)]Gal(b1-4)[Fuc(a1-3)]GlcNAc
# In short: as §1
# [8] = target: Fuc(a1-2)[GalNAc(a1-3)]Gal(b1-4)[Fuc(a1-3)]GlcNAc(b1-3)GalNAc
# In short: as §1
# [9] = target: Fuc(a1-2)[GalNAc(a1-4)]Gal(b1-4)GlcNAc
# In short: as §1
# [10] = target: Fuc(a1-3)[Gal(b1-4)]GlcNAc(b1-3)Gal(b1-3)[Fuc(a1-4)]GlcNAc
# In short: as §1
# [11] = target: Fuc(a1-3)[GalNAc(b1-4)]GlcNAc
# In short: as §1
# Gal(a1-3)Gal(b1-3)Glc = target: Gal(a1-3)Gal(b1-3)Glc
# In short: as §1
# [12] = target: Gal(a1-3)Gal(b1-4)GlcNAc(b1-2)Man(a1-3)[Gal(a1-3)Gal(b1-4)GlcNAc(b1-2)Man(a1-6)]Man(b1-4)GlcNAc(b1-4)GlcNAc
# In short: as §1
# Gal(a1-3)GlcNAc = target: Gal(a1-3)GlcNAc
# In short: as §1
# [13] = target: Gal(b1-3)GalNAc(a1-3)[Fuc(a1-2)]Gal(b1-4)Glc
# In short: as §1
# [14] = target: Gal(b1-3)GalNAc(a1-3)[Fuc(a1-2)]Gal(b1-4)GlcNAc
# In short: as §1
# [15] = target: Gal(b1-3)GlcNAc(a1-6)Gal(b1-4)GlcNAc
# In short: as §1
# [16] = target: Gal(b1-3)GlcNAc(b1-3)Gal(b1-4)GlcNAc
# In short: as §1
# [17] = target: Gal(b1-3)[Neu5Ac(a2-6)]GlcNAc(b1-4)Gal(b1-4)Glc
# In short: as §1
# Gal(b1-4)GlcNAc = target: Gal(b1-4)GlcNAc
# In short: as §1
# [18] = target: Gal(b1-4)GlcNAc(b1-2)[Gal(b1-4)GlcNAc(b1-4)]Man(a1-3)[Gal(b1-4)GlcNAc(b1-2)[Gal(b1-4)GlcNAc(b1-6)]Man(a1-6)]Man(b1-4)GlcNAc(b1-4)GlcNAc
# In short: as §1
# [19] = target: Gal(b1-4)GlcNAc(b1-2)[Gal(b1-4)GlcNAc(b1-6)]Man(a1-6)[Gal(b1-4)GlcNAc(b1-2)Man(a1-3)]Man(b1-4)GlcNAc(b1-4)[Fuc(a1-6)]GlcNAc
# In short: as §1
# [20] = target: Gal(b1-4)GlcNAc(b1-2)[Gal(b1-4)GlcNAc(b1-6)]Man(a1-6)[GlcNAc(b1-4)][Gal(b1-4)GlcNAc(b1-2)Man(a1-3)]Man(b1-4)GlcNAc(b1-4)GlcNAc
# In short: as §1
# [21] = target: Gal3S(b1-4)[Fuc(a1-3)]Glc6S
# In short: as §1
# [22] = target: GalNAc(b1-3)Gal(a1-4)Gal(b1-4)GlcNAc(b1-3)Gal(b1-4)Glc
# In short: as §1
# [23] = target: GalNAc3S(b1-4)[Fuc(a1-3)]GlcNAc
# In short: as §1
# GalNAc4S6S(b1-4)GlcNAc = target: GalNAc4S6S(b1-4)GlcNAc
# In short: as §1
# [24] = target: Glc(a1-6)Glc(a1-6)Glc(a1-6)Glc
# In short: as §1
binder,measurement,setting,value
B1,glycan array binding signal (z-score),[1],-0.108
same,glycan array binding signal (z-score),[2],-0.184
same,glycan array binding signal (z-score),[3],-0.215
same,glycan array binding signal (z-score),Fuc(a1-2)Gal(b1-4)Glc6S,0.014
same,glycan array binding signal (z-score),[4],0.358
same,glycan array binding signal (z-score),Fuc(a1-2)GlcNAc,-0.021
same,glycan array binding signal (z-score),[5],-0.322
same,glycan array binding signal (z-score),[6],-0.477
same,glycan array binding signal (z-score),[7],-0.202
same,glycan array binding signal (z-score),[8],20.3
same,glycan array binding signal (z-score),[9],-0.131
same,glycan array binding signal (z-score),[10],-0.053
same,glycan array binding signal (z-score),[11],6.12
same,glycan array binding signal (z-score),Gal(a1-3)Gal(b1-3)Glc,2.36
same,glycan array binding signal (z-score),[12],0.152
same,glycan array binding signal (z-score),Gal(a1-3)GlcNAc,15.9
same,glycan array binding signal (z-score),[13],-0.227
same,glycan array binding signal (z-score),[14],-0.337
same,glycan array binding signal (z-score),[15],-0.171
same,glycan array binding signal (z-score),[16],-0.474
same,glycan array binding signal (z-score),[17],0.794
same,glycan array binding signal (z-score),Gal(b1-4)GlcNAc,-0.066
same,glycan array binding signal (z-score),[18],0.777
same,glycan array binding signal (z-score),[19],0.078
same,glycan array binding signal (z-score),[20],-0.452
same,glycan array binding signal (z-score),[21],0.818
same,glycan array binding signal (z-score),[22],-0.027
same,glycan array binding signal (z-score),[23],-0.078
same,glycan array binding signal (z-score),GalNAc4S6S(b1-4)GlcNAc,0.078
same,glycan array binding signal (z-score),[24],0.158
